# Test results as given in PubChem BioAssay (EPA / NIEHS).
# Calls of active or inactive are those of the source. The calls were made as follows: active = hit-call score of the fitted dose curve at least 0.9, where 1 is the maximum; inactive = score below 0.9.
# Columns and labels:
# Settings in all cases: primary human B cells with PBMC
# [1] = BSK_BT_PBMCCytotoxicity: PBMC Cytotoxicity Assessment in the BioMAP Diversity Plus: BT Assay (AID 2284225);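 also: PBMC viability measured by Alamar Blue dye reduction fluorescence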
# Summary of the method: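 Primary human co-culture of B cells and PBMC, pre-dosed 1 h then activated with SEB and TSST-1. Cytotoxicity is taken from Alamar Blue dye reduction, added for 6 h at the end of a 90 h incubation.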
# [2] = read-out: Secreted IgG (sIgG), gene 3500; test: BSK_BT_sIgG: BioMAP Diversity Plus: BT Assay for Secreted IgG (sIgG) Biomarker Activity (AID 2284226)
# Summary of the method: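 Human B cell/PBMC co-culture; compound exposure 24 h; sIgG by ELISA; gain-of-signal fit vs DMSO baseline.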
# [3] = BSK_BT_Bcell_Proliferation: Viability Assessment in the BioMAP Diversity Plus: BT Assay for B cell Proliferation (AID 2284227)
# Summary of the method: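 Human B cell/PBMC co-culture; test chemical added; 72 h; TCA fix (10%), 0.1% SRB stain, A560 for total protein as a proliferation read-out; positive-direction fit vs DMSO baseline.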
compound,measurement,setting,value
O=C(O)C(F)(F)C(F)(F)C(F)(F)C(F)(F)C(F)(F)C(F)(F)F,outcome,[1],inactive
same,outcome,[2],inactive
same,outcome,[3],inactive
NC(=S)Nc1ccccc1,outcome,[1],inactive
same,outcome,[2],inactive
same,outcome,[3],inactive
CCCCCCCCC(=O)NCc1ccc(O)c(OC)c1,outcome,[1],inactive
same,outcome,[2],inactive
same,outcome,[3],inactive
CCCCC(CC)CO[N+](=O)[O-] (stereo not drawn),outcome,[1],inactive
same,outcome,[2],inactive
same,outcome,[3],inactive
OCc1ccco1,outcome,[1],inactive
same,AC50,[2],26.1 µM (active)
same,AC50,[3],26.7 µM (active)
BrCCBr,outcome,[1],inactive
same,outcome,[2],inactive
same,outcome,[3],inactive
O=[N+]([O-])c1ccc2c3c(cccc13)CC2,outcome,[1],inactive
same,outcome,[2],inactive
same,outcome,[3],inactive
O=C(OC1CCCCC1)c1ccccc1C(=O)OC1CCCCC1,AC50,[1],34.8 µM (active)
same,AC50,[2],34.2 µM (active)
same,AC50,[3],31.7 µM (active)
Oc1ccc(-c2ccccc2)cc1,outcome,[1],inactive
same,outcome,[3],inactive
O=C(O)C(F)(F)C(F)(F)C(F)(F)C(F)(F)C(F)(F)C(F)(F)C(F)(F)C(F)(F)C(F)(F)C(F)(F)F,outcome,[1],inactive
same,outcome,[2],inactive
same,outcome,[3],inactive
CC(=O)C(Cl)C(=O)N(C)C (stereo not drawn),AC50,[1],20 µM (active)
same,AC50,[2],20 µM (active)
same,AC50,[3],25 µM (active)
Oc1c(I)cc(I)cc1I,outcome,[1],inactive
same,outcome,[2],inactive
same,outcome,[3],inactive
CCOP(=S)(OCC)SCCS(=O)(=O)CC,outcome,[1],inactive
same,outcome,[2],inactive
same,outcome,[3],inactive
C(=NC1CCCCC1)=NC1CCCCC1,AC50,[1],8.8 µM (active)
same,AC50,[2],1.82 µM (active)
same,AC50,[3],5.75 µM (active)
COP(=S)(OC)Oc1ccc(Sc2ccc(OP(=S)(OC)OC)cc2)cc1,outcome,[1],inactive
same,AC50,[2],28.9 µM (active)
same,outcome,[3],inactive
O=S(=O)(c1ccc(Cl)cc1)c1ccc(Cl)cc1,outcome,[1],inactive
same,outcome,[2],inactive
same,outcome,[3],inactive
COC(=O)c1sccc1S(=O)(=O)NC(=O)Nc1nc(C)nc(OC)n1,outcome,[1],inactive
same,outcome,[2],inactive
same,outcome,[3],inactive
Nc1cccc2ccccc12,outcome,[1],inactive
same,outcome,[2],inactive
same,AC50,[3],20 µM (active)
COC[C@H](C)N(C(=O)CCl)c1c(C)csc1C,outcome,[1],inactive
same,outcome,[2],inactive
same,outcome,[3],inactive
Nc1ncc([N+](=O)[O-])s1,outcome,[1],inactive
same,outcome,[2],inactive
same,outcome,[3],inactive
CC(C)c1ccc(CO)cc1,outcome,[1],inactive
same,outcome,[2],inactive
same,outcome,[3],inactive
COP(=S)(OC)Oc1ccc(S(=O)(=O)N(C)C)cc1,outcome,[1],inactive
same,AC50,[2],9.48 µM (active)
same,outcome,[3],inactive
COP(=S)(OC)Oc1c(Cl)cc(C)cc1Cl,AC50,[1],14.5 µM (active)
same,AC50,[2],22.9 µM (active)
same,outcome,[3],inactive
CCSC(C)CC1CC(=O)C(C(CC)=NOC/C=C/Cl)=C(O)C1 (stereo not drawn),outcome,[1],inactive
same,outcome,[2],inactive
same,outcome,[3],inactive
COc1cc(OC)nc(NC(=O)NS(=O)(=O)c2ncccc2C(=O)N(C)C)n1,outcome,[1],inactive
same,outcome,[2],inactive
same,outcome,[3],inactive
CC1(C)Cc2cccc(O)c2O1,outcome,[1],inactive
same,outcome,[2],inactive
same,outcome,[3],inactive
ClC1=C(Cl)[C@]2(Cl)[C@H]3[C@H]([C@H]4C=C[C@H]3C4)[C@@]1(Cl)C2(Cl)Cl,AC50,[1],30.5 µM (active)
same,AC50,[2],7.53 µM (active)
same,AC50,[3],36.3 µM (active)
Nc1ccc(-c2ccc(N)c(Cl)c2)cc1Cl,outcome,[1],inactive
same,AC50,[2],6.09 µM (active)
same,AC50,[3],20 µM (active)
